Screening data deposited in PubChem by several laboratories.
This is a sample that favours compounds with a hit; in the whole collection about 27% have one here.
CYP2C9 inh – human CYP2C9 inhibition; 20% of 96,000 active; CYP2C9 Supersomes, luciferin-H conversion, luminescence; inhibition, % at 5 µM; AID 777;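 active = blocking of liver enzyme CYP2C9 beyond about 50% at 5 µM, limit read from the data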
Target sequence (P11712 whole entry, looked up): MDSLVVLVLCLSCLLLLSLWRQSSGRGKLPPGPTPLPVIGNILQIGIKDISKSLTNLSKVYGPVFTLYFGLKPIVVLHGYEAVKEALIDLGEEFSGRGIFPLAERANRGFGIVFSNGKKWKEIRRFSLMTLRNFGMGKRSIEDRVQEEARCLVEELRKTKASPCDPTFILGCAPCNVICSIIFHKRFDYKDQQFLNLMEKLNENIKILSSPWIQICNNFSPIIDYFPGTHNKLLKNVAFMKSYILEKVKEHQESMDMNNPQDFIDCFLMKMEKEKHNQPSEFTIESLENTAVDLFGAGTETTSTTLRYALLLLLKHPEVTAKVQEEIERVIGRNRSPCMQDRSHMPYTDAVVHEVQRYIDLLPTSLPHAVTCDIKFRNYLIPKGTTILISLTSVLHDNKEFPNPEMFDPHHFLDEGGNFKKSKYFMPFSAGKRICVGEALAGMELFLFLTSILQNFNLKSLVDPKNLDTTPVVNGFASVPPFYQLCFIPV
CYP2C9 act – CYP2C9 (human) activation. P11712. AID 1024. activation factor at 5 µM. 1.4% of 96,000 active. recombinant CYP2C9, luciferin-H conversion, luminescence; active compounds read high; factor 1 = untreated enzyme, 0 = blocked;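 active = activation factor of 2 or more for CYP2C9 at a 5 µM dose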
CYP2C19 activ – activators of human cytochrome P450 2C19; AID 1025; activation factor at 5 µM; 96,000 tested, under 10 active; recombinant CYP2C19, luciferin-H EGE luminescence; active compounds read high; 0 = fully inhibited enzyme, 1 = untreated enzyme;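 active = activation factor of at least 2 at 5 µM in the primary screen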
CYP2C19 inh – inhibitors of human CYP2C19; CYP2C19 Supersomes, luciferin-H EGE luminescence, 30 min; inhibition, % at 5 µM; 21% of 96,000 active; AID 778;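 active = CYP2C19 inhibition above a set limit at 5 µM in the primary screen, cut at about 50% in these data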
Cav32 inh – human Cav3.2 channel inhibition, primary screen | B-score at 10 µM | 4% of 100,000 active | AID 449739 | Cav3.2-expressing cells, Fluo-4 calcium fluorescence FDSS; active compounds read low | O95180;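 active = single-dose well whose peak fluorescence ratio is a statistical outlier from its plate by either plate-standardised score or position-corrected B-score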
Of the large screens only hits and unclear results are named; the others gave an inactive call.

CC(C)(C)C(=O)NCCc1nc2ccccc2n1CC(=O)c1ccc(Cl)cc1	none (no result: CYP2C9 inh, CYP2C9 act, CYP2C19 activ, CYP2C19 inh)
O=C(NCc1ccc(F)cc1)c1cc2n(n1)C(C(F)(F)F)CC(C1CC1)N2 (stereo not drawn)	none
COc1ccccc1CNC(=O)c1ccc(S(=O)(=O)N(C)C)cc1	CYP2C19 inh 72.7
O=C(CCCO)CCCCCCCCC[C@H]1N[C@H](CO)[C@@H](O)[C@@H]1O	none (no result: CYP2C9 inh, CYP2C9 act, CYP2C19 activ, CYP2C19 inh)
CCOc1ccc(C(=O)Nc2ccc(Cl)cn2)cc1Cl	none
Cc1nc2nc(C)c(CCC(=O)NCc3ccc4c(c3)OCO4)c(C)n2n1	none
COc1cc2c(cc1OC)C(c1ccc3c(c1)OCO3)C1=C(CC(C)(C)CC1=O)N2 (stereo not drawn)	none (no result: Cav32 inh)
CCn1c(CNC(=O)c2ccco2)nnc1SCC(=O)Nc1cc(C(F)(F)F)ccc1Cl	Cav32 inh -4.5
O=C1CCC([N+](=O)[O-])C(c2cccc(Cl)c2Cl)N1 (stereo not drawn)	none
Cc1occc1C(=O)NNC(=O)Cc1ccccc1	none
O=C1C2CC=C(Cl)CC2C(=O)N1CCCCCCN1C(=O)C2CC=C(Cl)CC2C1=O (stereo not drawn)	CYP2C9 inh 82, CYP2C19 inh 75
CCOc1cccc(SCc2noc(C(=O)NCC3CCCO3)c2C(=O)O)c1 (stereo not drawn)	CYP2C9 inh 50, CYP2C19 inh 54
Cc1ccc(-c2nnc(CSc3nnc(COc4ccccc4)n3-c3ccccc3)o2)cc1	CYP2C9 inh 98, CYP2C19 inh 92, Cav32 inh -7
CC(C)(C)OC(=O)N1CCOCCOCCN(C(=O)OC(C)(C)C)CCOCC1	none
O=C(Nc1ccccc1C(=O)OCC(=O)N1CCc2ccccc2C1)c1ccco1	CYP2C9 inh 87, CYP2C19 inh 65
CN(Cc1ccccc1)C(=O)c1ccccc1NC(=O)c1ccccc1	none
COc1cccc(/C=N/n2c(=S)n(C)c3cc(C)c(C)cc32)c1OC	none
CCCc1nc(N)sc1C(=O)OCC	CYP2C19 inh 55
COc1cc(C(=O)Nc2ccc(Br)cc2C(=O)c2cc(OC)c(OC)c(OC)c2)cc(OC)c1OC	CYP2C9 inh 93.0, CYP2C19 inh 67.9
c1ccc(C(c2c[nH]c3ccccc23)c2c[nH]c3ccccc23)nc1	CYP2C9 inh 95, CYP2C19 inh 54 (no result: Cav32 inh)
Cc1nn(C)c(C)c1/C=N/N=C1\CCC2C3CCc4cc(O)ccc4C3CCC12C (stereo not drawn)	none (no result: Cav32 inh)
O=C(NC1CCCC1)c1ccc2c(c1)S(=O)(=O)c1ccccc1C2=O	none (no result: CYP2C9 inh, CYP2C9 act, CYP2C19 activ, CYP2C19 inh)
Cc1ccc(-c2cnc(N)n2C)cc1C	none
CC(C)(C)C(=O)N1CCN(c2c(Cl)cccc2[N+](=O)[O-])CC1	CYP2C9 inh 85, CYP2C19 inh 65
Cc1ccccc1OC(C)C(=O)NC1CCCC1 (stereo not drawn)	CYP2C19 inh 74
Cc1ccc2c(c1)sc[n+]2Cc1ccccc1	CYP2C9 inh 68, CYP2C19 inh 66
COc1ccc(OC)c(S(=O)(=O)N(C)CC(=O)N2CCc3ccccc3C2)c1	CYP2C9 inh 80, CYP2C19 inh 68
C=CCNc1nnc(SC2CC(=O)N(c3ccc(OCCC)cc3)C2=O)s1 (stereo not drawn)	Cav32 inh 3.3
CCNc1nc2[nH]c(=O)c3c(c2s1)OC(N)=C(C#N)C3c1ccc(C)cc1 (stereo not drawn)	none
CCCC(C)C(=O)Nc1ccc(Cl)cn1 (stereo not drawn)	CYP2C19 inh 53.2
c1ccc(CCCc2nc(-c3ccccn3)no2)cc1	CYP2C19 inh 65
CCN(CC)C(=O)COc1ccc(-c2ccccc2)cc1	none
O=c1cc(-c2cccc(Br)c2)oc2cccc(O)c12	none (no result: CYP2C9 inh, CYP2C9 act, CYP2C19 activ, CYP2C19 inh)
O=S(=O)(c1ccc(Cl)cc1)c1snnc1-c1ccccc1	CYP2C19 inh 89.5
O=C(N/C=N/OCc1cccc(C(F)(F)F)c1)N1OC[C@@H]2COc3ccc4ccccc4c3[C@@H]21	none
O=C(c1cccc(Cl)c1)N1CCN(Cc2ccncc2)CC1	none (no result: CYP2C9 inh, CYP2C9 act, CYP2C19 activ, CYP2C19 inh)
O=C(OCC#CCSc1nnc(-c2cccc3ccccc23)o1)c1cccs1	CYP2C9 act 2, Cav32 inh -4.7
CCOc1cc(C(=O)OCC(=O)c2c[nH]c3ccccc23)ccc1OCC(=O)N1CCOCC1	none
CN1CCN(C(=O)c2ccccc2-c2nc(-c3ccccc3)no2)CC1	CYP2C9 inh 71
Cc1ccc(CNC(=O)CCCOc2cc(=O)n(C)c3ccccc23)o1	none
O=C(CS(=O)(=O)c1c[nH]c2ccccc12)Nc1ccc2c(c1)OCCO2	CYP2C19 inh 68.4
CCn1c(NC(=O)Nc2cccc(C)c2C)cc2sccc21	none (no result: Cav32 inh)
Cc1ccc(C2(CC(=O)N3CCCC3)CCOC(C(C)C)C2)cc1 (stereo not drawn)	none
CC(C)C(=O)Nc1ccc(NC(=S)NC(=O)c2ccc([N+](=O)[O-])cc2)cc1	none
COc1cccc(C(=O)Nc2ccc(N3CCN(Cc4ccccc4)CC3)cc2)c1	none
CC(C)c1nc2oc3c(NCC4CCCO4)ncnc3c2c2c1CCC2 (stereo not drawn)	none
CCOc1ccc2[nH]c(=O)c(C(c3nnnn3CC3CCCO3)N3CCc4ccccc4C3)cc2c1 (stereo not drawn)	CYP2C9 inh 68, CYP2C19 inh 50
CC1CCCN(C(c2ccccc2)c2sc3ncnn3c2O)C1 (stereo not drawn)	none (no result: CYP2C9 inh, CYP2C9 act, CYP2C19 activ, CYP2C19 inh)
NC(=O)c1ccccc1NS(=O)(=O)Cc1ccc(Cl)cc1	CYP2C19 inh 66.0
CC1=C(C(=O)OCC(C)C)[C@]23C(=O)c4ccccc4[C@@]2(O1)OC(N)=C3C#N	none (no result: CYP2C9 inh, CYP2C9 act, CYP2C19 activ, CYP2C19 inh)
CC(c1ccccc1F)n1cc(C(=O)NCc2ccncc2)nn1 (stereo not drawn)	CYP2C9 inh 69, CYP2C19 inh 54
Cc1c(C(=O)NN2CCCCC2)nn(-c2ccc(Cl)cc2Cl)c1-c1ccc(I)cc1	Cav32 inh -4.9 (no result: CYP2C9 inh, CYP2C9 act, CYP2C19 activ, CYP2C19 inh)
CC(C)n1cc(-c2ccc(Cl)cc2)cc(C#N)c1=O	none
CCn1c(Cc2ccccc2)nnc1SCC(=O)Nc1ccccc1N1CCOCC1	none (no result: CYP2C9 inh, CYP2C9 act, CYP2C19 activ, CYP2C19 inh)
O=C(OCCN(C1=NS(=O)(=O)c2ccccc21)c1ccc(Cl)cc1)c1ccco1	CYP2C9 inh 85, CYP2C19 inh 86
Cc1ccccc1CN1C(=O)C2(OCCCO2)c2ccccc21	CYP2C9 act 2.2
ON1C(c2ccccc2C(F)(F)F)N(O)[C@H]2CCCC[C@H]21 (stereo partly drawn)	none
Cc1cc(C)n(-c2nnc(C)n2/N=C/c2cc(Br)ccc2OCc2ccccc2)n1	Cav32 inh -6.9
CCCCCOC(=O)c1ccccc1C(=O)O	none
COc1ccc(C(=O)N(Cc2nc(-c3ccc(C)cc3)no2)C2CCCCC2)cc1OC	CYP2C9 inh 81, CYP2C19 inh 82, Cav32 inh -4
COC(=O)c1ccccc1NC(=O)CSc1nnc(CNS(=O)(=O)c2ccc(C)cc2)n1C	CYP2C9 inh 94, CYP2C19 inh 52
CCc1nc(SCC(=O)O)c(C#N)cc1C	none (no result: Cav32 inh)
Cc1c(Cl)c([N+](=O)[O-])nn1CC(=O)NC(C)C1CC2CCC1C2 (stereo not drawn)	CYP2C19 inh 59, Cav32 inh -8.2
O=C(NC1CC1)C1C2C3C4CC5C3C5C4C12 (stereo not drawn)	none
Cc1ccc(CNc2ncnc3cc(Cl)ccc23)o1	CYP2C9 inh 54, CYP2C19 inh 67
O=C(COC(=O)CC12CC3CC(CC(C3)C1)C2)Nc1ncc(Cl)cc1Cl	CYP2C9 inh 66, CYP2C19 inh 89, Cav32 inh -5.9
CC(C)(C)n1nnnc1C(c1cccnc1)N(Cc1ccccc1)Cc1cccs1 (stereo not drawn)	CYP2C9 inh 60.7
CCOC(=O)C1CCN(Cc2cnc(Oc3ccc(C(C)(C)C)cc3)s2)CC1	none
